Measured values from PubChem BioAssay AID1159580 (chemical genetic matrix, 2015).
The campaign covered roughly 5,500 compounds. About 2,000 (36%) were called active. About 18% were inconclusive and are not listed. Rule as the data show it: active = normalized growth mostly below about 0.91 (no sharp cut-off); inconclusive = no clear call, values can overlap the other calls; inactive = mostly above about 0.92. The list shows a part of the results.

Experiment: chemical genetic growth profiling, strain panel (AID 1159580);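 also: tested at 20 µM; growth read once vehicle control cultures reached saturation at 30 °C; 1 = growth at the plate median or of vehicle wells; lower values mean less growth of the strain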
Conditions: growth OD

Measured: normalized growth

COC(=O)[C@H]1[C@H]2C[C@H]3c4[nH]c5cc(OC)ccc5c4CCN3C[C@H]2C[C@@H](OC(=O)c2cc(OC)c(OC)c(OC)c2)[C@@H]1OC
inactive: S. cerevisiae deletion strains, locus YKL009W, strain mrt4, stronger effect = lower value 0.991 | S. cerevisiae deletion strains, locus YKL068W, stronger effect = lower value 0.995 | S. cerevisiae deletion strains, locus YKL085W, strain MDH1 (second series), stronger effect = lower value 1 | S. cerevisiae deletion strains, locus YKL085W, strain MDH1, stronger effect = lower value 1 | S. cerevisiae deletion strains, locus YKL160W, strain elf1, stronger effect = lower value 0.995 | S. cerevisiae deletion strains, locus YKR001C, strain vps1, stronger effect = lower value 1.01 | S. cerevisiae deletion strains, locus YKR026C, strain gcn3, stronger effect = lower value 0.994 | S. cerevisiae deletion strains, locus YKR091W, strain srl3, stronger effect = lower value 1.02 | S. cerevisiae deletion strains, locus YLL001W, strain dnm1, stronger effect = lower value 1.03 | S. cerevisiae deletion strains, locus YLL026W, stronger effect = lower value 1.02 | S. cerevisiae deletion strains, locus YLL041C, strain sdh2, stronger effect = lower value 1.01 | S. cerevisiae deletion strains, locus YLR027C, strain aat2, stronger effect = lower value 1.01 | S. cerevisiae deletion strains, locus YLR039C, strain RIC1, stronger effect = lower value 0.971 | S. cerevisiae deletion strains, locus YLR058C, strain SHM2, stronger effect = lower value 0.992 | S. cerevisiae deletion strains, locus YLR102C, strain apc9, stronger effect = lower value 0.981 | S. cerevisiae deletion strains, locus YLR113W, strain HOG1, stronger effect = lower value 0.988 | S. cerevisiae deletion strains, locus YLR221C, strain rsa3, stronger effect = lower value 1 | S. cerevisiae deletion strains, locus YLR258W, strain gsy2, stronger effect = lower value 1.01 | S. cerevisiae deletion strains, locus YLR262C, strain YPT6 (second series), stronger effect = lower value 1 | S. cerevisiae deletion strains, locus YLR262C, strain YPT6, stronger effect = lower value 1 | S. cerevisiae deletion strains, locus YLR268W, strain sec22, stronger effect = lower value 0.987 | S. cerevisiae deletion strains, locus YLR320W, strain mms22, stronger effect = lower value 1.01 | S. cerevisiae deletion strains, locus YLR330W, strain CHS5, stronger effect = lower value 0.992 | S. cerevisiae deletion strains, locus YLR342W, strain FKS1 (second series), stronger effect = lower value 1.04 | S. cerevisiae deletion strains, locus YLR342W, strain FKS1, stronger effect = lower value 1.01 | S. cerevisiae deletion strains, locus YLR357W, strain rsc2, stronger effect = lower value 1 | S. cerevisiae deletion strains, locus YLR370C, strain arc18, stronger effect = lower value 1.01 | S. cerevisiae deletion strains, locus YLR371W, strain rom2, stronger effect = lower value 1 | S. cerevisiae deletion strains, locus YLR384C, strain iki3, stronger effect = lower value 0.998 | S. cerevisiae deletion strains, locus YLR418C, strain cdc73, stronger effect = lower value 0.998 | S. cerevisiae deletion strains, locus YML016C, strain PPZ1, stronger effect = lower value 0.998 | S. cerevisiae deletion strains, locus YML032C, strain rad52, stronger effect = lower value 0.991 | S. cerevisiae deletion strains, locus YML120C, strain ndi1, stronger effect = lower value 1.01 | S. cerevisiae deletion strains, locus YML124C, strain tub3, stronger effect = lower value 1.01 | S. cerevisiae deletion strains, locus YMR058W, strain fet3, stronger effect = lower value 1.01 | S. cerevisiae deletion strains, locus YMR078C, strain ctf18, stronger effect = lower value 1 | S. cerevisiae deletion strains, locus YMR125W, strain sto1, stronger effect = lower value 1.02 | S. cerevisiae deletion strains, locus YMR129W, stronger effect = lower value 0.999 | S. cerevisiae deletion strains, locus YMR205C, strain PFK2, stronger effect = lower value 1.02 | S. cerevisiae deletion strains, locus YMR223W, strain ubp8, stronger effect = lower value 1.02 | S. cerevisiae deletion strains, locus YMR231W, strain pep5, stronger effect = lower value 1.01 | S. cerevisiae deletion strains, locus YMR263W, strain SAP30, stronger effect = lower value 0.98 | S. cerevisiae deletion strains, locus YMR307W, strain GAS1, stronger effect = lower value 1.16 | S. cerevisiae deletion strains, locus YNL067W, strain RPL9B, stronger effect = lower value 0.961 | S. cerevisiae deletion strains, locus YNL071W, strain lat1, stronger effect = lower value 1.02 | S. cerevisiae deletion strains, locus YNL128W, strain TEP1, stronger effect = lower value 0.954 | S. cerevisiae deletion strains, locus YNL153C, strain GIM3, stronger effect = lower value 0.99 | S. cerevisiae deletion strains, locus YNL183C, strain NPR1, stronger effect = lower value 0.909 | S. cerevisiae deletion strains, locus YNL209W, strain ssb2, stronger effect = lower value 1.01 | S. cerevisiae deletion strains, locus YNL233W, strain BNI4, stronger effect = lower value 0.981 | S. cerevisiae deletion strains, locus YNL248C, strain rpa49, stronger effect = lower value 1 | S. cerevisiae deletion strains, locus YNL250W, strain rad50, stronger effect = lower value 0.985 | S. cerevisiae deletion strains, locus YNL271C, strain bni1, stronger effect = lower value 1.02 | S. cerevisiae deletion strains, locus YNL298W, strain CLA4, stronger effect = lower value 0.996 | S. cerevisiae deletion strains, locus YNL307C, strain MCK1, stronger effect = lower value 0.987 | S. cerevisiae deletion strains, locus YNL322C, strain KRE1 (second series), stronger effect = lower value 1.01 | S. cerevisiae deletion strains, locus YNL322C, strain KRE1, stronger effect = lower value 1 | S. cerevisiae deletion strains, locus YNR049C, strain mso1, stronger effect = lower value 1.02 | S. cerevisiae deletion strains, locus YNR052C, strain pop2, stronger effect = lower value 0.995 | S. cerevisiae deletion strains, locus YOL012C, strain htz1 2.11 | S. cerevisiae deletion strains, locus YOL147C, strain pex11, stronger effect = lower value 0.984 | S. cerevisiae deletion strains, locus YOR001W, strain rrp6, stronger effect = lower value 1.01 | S. cerevisiae deletion strains, locus YOR061W, strain CKA2, stronger effect = lower value 0.998 | S. cerevisiae deletion strains, locus YOR069W, strain VPS5, stronger effect = lower value 1 | S. cerevisiae deletion strains, locus YOR070C, strain gyp1, stronger effect = lower value 1.02 | S. cerevisiae deletion strains, locus YOR080W, strain dia2, stronger effect = lower value 1.01 | S. cerevisiae deletion strains, locus YOR083W, strain WHI5, stronger effect = lower value 0.987 | S. cerevisiae deletion strains, locus YOR106W, strain vam3, stronger effect = lower value 1 | S. cerevisiae deletion strains, locus YOR136W, strain idh2, stronger effect = lower value 0.997 | S. cerevisiae deletion strains, locus YOR144C, strain elg1, stronger effect = lower value 1.01 | S. cerevisiae deletion strains, locus YOR184W, strain ser1, stronger effect = lower value 1.01 | S. cerevisiae deletion strains, locus YOR231W, strain MKK1, stronger effect = lower value 0.948 | S. cerevisiae deletion strains, locus YOR265W, strain rbl2, stronger effect = lower value 1.02 | S. cerevisiae deletion strains, locus YOR270C, strain vph1, stronger effect = lower value 1.08 | S. cerevisiae deletion strains, locus YOR290C, strain snf2, stronger effect = lower value 0.971 | S. cerevisiae deletion strains, locus YOR316C, strain cot1, stronger effect = lower value 0.989 | S. cerevisiae deletion strains, locus YPL051W, strain arl3, stronger effect = lower value 0.977 | S. cerevisiae deletion strains, locus YPL055C, strain LGE1, stronger effect = lower value 0.978 | S. cerevisiae deletion strains, locus YPL078C, strain atp4, stronger effect = lower value 1 | S. cerevisiae deletion strains, locus YPL106C, strain sse1, stronger effect = lower value 0.999 | S. cerevisiae deletion strains, locus YPL240C, strain hsp82, stronger effect = lower value 1.03 | S. cerevisiae deletion strains, locus YPL256C, strain CLN2, stronger effect = lower value 0.977 | S. cerevisiae deletion strains, locus YPR119W, strain clb2, stronger effect = lower value 0.994 | S. cerevisiae deletion strains, locus YPR141C, strain kar3, stronger effect = lower value 1.01 | S. cerevisiae deletion strains, locus YPR163C, strain tif3, stronger effect = lower value 0.989 | S. cerevisiae deletion strains, locus YPR167C, strain met16, stronger effect = lower value 0.998 | S. cerevisiae deletion strains, strain wtn01, stronger effect = lower value 0.992 | S. cerevisiae strains, strain wild type, stronger effect = lower value 1
